The text below walks through data of PubChem BioAssay (NCATS).

The nature of experiment [1]: AP1 Signaling Pathway (AID 357; active means well fitted curve in either direction with a large enough effect, not every such curve was filed as active;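 further: ME-180 reporter cells stimulated with EGF at its EC50 level; on the % scale 0 is the no-effect control and ±100 the full control effect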). In a few lines: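 Cells are seeded overnight, exposed to compound titrations and an EC50 level of EGF for 5 hours at 37 °C, then loaded with CCF4 dye for 2.5 hours. Beta-lactamase activity under the AP-1 element is read as a blue/green ratio.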
The nature of experiment [2]: NFAT Signaling Pathway (AID 444; active means well fitted curve in either direction with a large enough effect, not every such curve was filed as active;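 further: carbachol stimulus at about its EC50 of 1 µM final; on the % scale 0 is the no-effect control and ±100 the full control effect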). The following applies: Jurkat NFAT-bla M1, carbachol, beta-lactamase ratio, 5 h. In outline:
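Jurkat cells with NFAT-driven β-lactamase reporter and co-expressed M1 receptor, stimulated with carbachol (final 1 uM, ~EC50), compound titration, 5 h at 37 °C. CCF4 loaded 1 h at RT; 460/530 nm ratio gave %activity and AC50.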

Experiment [3] in a line: Stat Signaling Pathway (AID 446; active means well fitted curve in either direction with a large enough effect, not every such curve was filed as active;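 further: ME-180 cervical cancer cells given 40 pM IL-6 alongside compound; SIE-controlled beta-lactamase reporter measured as 460/530 nm FRET emission ratio; on the % scale 0 is the no-effect control and ±100 the full control effect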). In outline: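 FRET read-out (405 nm excitation, 460/530 nm emission) of a beta-lactamase reporter under a STAT-inducible element in ME-180 cervical carcinoma cells. Cells with compound receive 40 pM IL-6 for 5 h. Values are normalised to AC90 stimulation and AC90 JAK-inhibitor controls.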
Experiment [4] addresses Mitogen-activated protein kinase 10 (Mus musculus) (UniProt Q61831). As to the kind of experiment: JNK3 AlphaScreen Assay (AID 530; active means well fitted curve in either direction with a large enough effect, not every such curve was filed as active;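 further: kinase came from lysate of stimulated human HepG2 cells; signal reports phosphorylation of biotinylated GST-cJun 1-79 at Ser73 with 10 µM ATP; on the % scale 0 is the no-effect control and ±100 the full control effect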). In outline:
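Activity was read by AlphaScreen after JNK3-containing HepG2 lysate (cytokine pre-activated) phosphorylated biotinylated GST-cJun with 10 uM ATP at room temperature. Phospho-Ser73 cJun antibody with Protein-A acceptor beads provided detection.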
On the technique in general: In Alpha technology, singlet oxygen from a donor bead excites a nearby acceptor bead.

For experiment [5], the target named is 3',5'-cyclic-AMP phosphodiesterase 4B (Homo sapiens) (UniProt Q07343). As to the kind of experiment: qHTS Assay for Inhibitors of PDE-IV (AID 607; active means well fitted activation curve with a large enough effect in the main read-out, with a control signal flat, not every such curve was filed as active; further: % of control where 0% means no effect). In outline:
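Cell-based read-out of cAMP via a modified cyclic nucleotide-gated channel and membrane potential dye (535/590 nm) in HEK293 cells expressing PDE4 endogenously. Compounds tested up to 22.9 uM final; 100 uM RO 20-1724 reference.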

Experiment [6] has as its target Guanine nucleotide-binding protein G(i) subunit alpha-1 (Homo sapiens) (UniProt P63096). As to the kind of experiment: qHTS Assay for Inhibitors of RGS12 GoLoco Motif Activity (Green Fluorophore) (AID 879).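 Further: 0% = labeled peptide with Gαi1 and full inhibition = labeled peptide alone without protein; negative values mean loss of peptide binding seen as reduced polarization.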 In outline:
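A drop in FITC polarization marked displacement of the FITC-tagged RGS12 GoLoco peptide (10 nM) from Gαi1 (50 nM). Compounds were incubated 10 min at room temperature in Tris pH 7.5 buffer containing 150 mM NaCl, 0.1 mM GDP and 0.05% NP40; unlabeled peptide titration served as control.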
(In general: Quantitative high-throughput screening tests each substance at several concentrations.)

A short description of experiment [7]: qHTS Assay for Identification of Small Molecule Antagonists for NFkB Signaling Pathway (AID 895; active means well fitted inhibition curve with a large enough effect in the signal ratio, with a control signal flat, not every such curve was filed as active; the % refers to the signal ratio; further: on the % scale 0 is the no-effect control and ±100 the full control effect). In a few lines:
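ME-180 NFkB-bla cells (beta-lactamase under NFkB response element), plated overnight, treated with compound then 10 pM TNF alpha (about EC50) for 5 hrs at 37 C. LiveBLAzer FRET read at 460/530 nm emission, 405 nm excitation.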

Experiment [8] can be described thus: qHTS Assay for Identification of Small Molecule Agonists for Thrombopoietin (TPO) Signaling Pathway (AID 917). Further: on the % scale 0 is the no-effect control and ±100 the full control effect. In a few lines:
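First, Ba/F3 cells with human TPO receptor were held overnight without IL-3. Next, compounds and TPO (26 pM final) were added. After 24 hrs at 37 C, luciferase detection reagent was added and luminescence measured following 10 min at room temperature.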

Experiment [9] deals with Pyruvate kinase (Leishmania mexicana) (UniProt Q27686). As to the kind of experiment: qHTS Validation Assay for Inhibitors of Leishmania Mexicana Pyruvate Kinase (AID 945).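 Further: 0% = DMSO only neutral control wells.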 In outline:
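Purified LmPYK (E451W mutant, 0.2 nM) was incubated 1 h at room temperature with 0.5 mM PEP and 0.1 mM ADP in 50 mM imidazole pH 7.2, 50 mM KCl, 7 mM MgCl2; ATP formed was read by PKLight luminescence, normalized to DMSO wells.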

For experiment [10], the target named is Pyruvate kinase PKM (Homo sapiens) (UniProt P14618). As to the kind of experiment: qHTS Assay for Activators of Human Muscle Pyruvate Kinase (AID 954; active means well fitted curve in the direction sought with a large enough effect, not every such curve was filed as active;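 further: 0% = uninhibited enzyme and -100% = no enzyme or full thiadiazolimine inhibition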). In a few lines: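 ATP production by PKM2 detected via luciferase luminescence after 1 h room-temperature reaction (0.1 nM enzyme, PEP at Km 0.5 mM, ADP 0.1 mM, pH 7.2 imidazole buffer). Inhibition scaled to no-enzyme control; activation referenced to 0.3 nM enzyme wells.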
Pyruvate kinase PKM (Homo sapiens), sequence (P14618 whole entry, looked up): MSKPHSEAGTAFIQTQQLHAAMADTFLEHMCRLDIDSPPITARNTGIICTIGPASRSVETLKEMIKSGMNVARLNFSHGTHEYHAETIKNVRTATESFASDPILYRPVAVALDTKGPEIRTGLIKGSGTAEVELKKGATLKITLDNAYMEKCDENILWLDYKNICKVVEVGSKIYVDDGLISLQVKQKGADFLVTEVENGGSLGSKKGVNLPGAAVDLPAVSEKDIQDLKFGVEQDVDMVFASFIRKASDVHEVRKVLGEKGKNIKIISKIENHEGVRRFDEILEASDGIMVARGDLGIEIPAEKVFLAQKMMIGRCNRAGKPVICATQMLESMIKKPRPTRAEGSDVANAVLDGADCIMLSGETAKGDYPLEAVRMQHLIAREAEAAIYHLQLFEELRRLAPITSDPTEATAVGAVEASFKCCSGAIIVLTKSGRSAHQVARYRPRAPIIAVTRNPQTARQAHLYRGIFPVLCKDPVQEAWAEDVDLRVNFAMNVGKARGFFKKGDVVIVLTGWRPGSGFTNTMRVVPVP

The target of experiment [11] is Alpha-galactosidase (Coffea arabica) (UniProt Q42656). Nature of the experiment: Counterscreen for Glucocerebrosidase Inhibitors: qHTS Assay for Coffee Bean alpha-Galactosidase at pH 4.5 (AID 957).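 Further: plate controls were enzyme alone for no effect and no enzyme for full effect.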 In outline:
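Fluorogenic qHTS at pH 4.5 (citrate buffer with Tween-20): 2 nM enzyme, 80 uM 4-MU-alpha-galactoside substrate, compound titrated 0.7 nM to 77 uM, 20 min room temperature. Glycine/NaOH stop; 4-MU read Ex 365/Em 440; Hill-equation AC50 against no-enzyme and enzyme controls.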
For orientation: A counterscreen serves to expose hits that act by an unwanted route or on another target.

Experiment [12] concerns the target Alpha-galactosidase A (Homo sapiens) (UniProt P06280). Nature of the experiment: Counterscreen for Glucocerebrosidase Inhibitors: qHTS Assay for Human alpha-Galactosidase at pH 4.5 (AID 992). Further: 0% is about no effect. In a few lines: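 Fluorogenic 1536-well qHTS at pH 4.5 (citrate, Tween-20): 2 nM enzyme, 80 uM 4-MU-alpha-galactoside, 20 min room temperature, NaOH/glycine stop. Titration 0.7 nM to 77 uM, data normalized to no-enzyme and full-activity controls, Hill-fitted AC50.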

Experiment [13] deals with alpha-glucosidase (Oryza sativa, rice) (UniProt Q653V4). Nature of the experiment: Counterscreen for Glucocerebrosidase Inhibitors: qHTS Assay for Rice alpha-Glucosidase at pH 5.0 (AID 997).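 Further: 0% = full activity with enzyme and -100% = basal without enzyme.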 In a few lines:
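Endpoint fluorogenic assay at pH 5.0: compounds (0.7 nM to 77 uM) titrated against 4 nM rice enzyme and 400 uM 4-MU-alpha-glucoside for 20 min at room temperature; NaOH/glycine stop, read ex 365/em 440 nm, Hill-fitted AC50.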

Experiment [14] concerns the target Alpha-galactosidase (Coffea arabica) (UniProt Q42656). Nature of the experiment: Counterscreen for Glucocerebrosidase Inhibitors: qHTS Assay for Coffee Bean alpha-Galactosidase at pH 5.9 (AID 998).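 Further: plate controls were uninhibited enzyme for no effect and no-enzyme basal signal for full effect.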 In outline:
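Enzyme 2 nM + cpd (0.7 nM–77 uM titration) + 4-MU-alpha-Gal 80 uM, pH 5.9 citrate/Tween-20, RT 20 min, NaOH/glycine stop pH 10, fluor 365/440. Normalized to no-enzyme and full-activity controls; Hill-fit AC50.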

Experiment [15] has as its target Luciferin 4-monooxygenase (Photinus pyralis) (UniProt P08659). Nature of the experiment: Biochemical firefly luciferase enzyme assay for NPC (AID 624030).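 Further: purified P. pyralis luciferase at 10 nM with luciferin and ATP substrate; 0% = DMSO and -100% = full luciferase inhibition by PTC124 control; nearly all actives have a fitted effect of over 70% in size.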 In outline: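 Purified P. pyralis luciferase at 10 nM in 50 mM Tris Acetate (final), luminescence read within 5 minutes of enzyme addition to compounds. Activity normalised to PTC124 versus DMSO; concentration-response curves classed by r2, magnitude and activity.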

Experiment [16] in a line: qHTS Assay for Identifying Gametocytocidal Compounds (AID 743244).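 Further: on the % scale 0 is the no-effect control and ±100 the full control effect; actives lower the fluorescent signal which means gametocytes are killed.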 The following applies: P. falciparum 3D7 stage III-V gametocytes, alamarBlue, 72 h; max response: hits give low values. In a few lines: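 Stage III–V gametocytes of P. falciparum 3D7 were seeded at 20,000 cells/well onto pre-dispensed compounds. After 72 h, 37 °C, 5% CO2, alamarBlue was added for another 24 h.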

Experiment [17] can be described thus: P-glycoprotein substrates identified in KB-8-5-11 adenocarcinoma cell line, qHTS therapeutic library screen (AID 1346987). Further: on the % scale 0 is the no-effect control and ±100 the full control effect; nearly all actives have a fitted effect of over 65% in size. In a few lines: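 Compounds are pinned in dose-response onto KB-8-5-11 cells (500 cells/well, colchicine-free medium) and left 72 h at 37 degree C. CellTiter-Glo luminescence then yields AC50 values.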
For experiment [18], the target named is Furin (Homo sapiens) (UniProt P09958). As to the kind of experiment: Furin counterscreen qHTS for Zika virus inhibitors (AID 1347149).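 Further: purified recombinant full-length human furin enzyme at 5 nM; fluorescence gain from furin cutting a BOC-RVRR-AMC peptide substrate over 15 min; top concentration of the series differs between compounds; plate controls were no-inhibitor control for no effect and no-enzyme control for full effect; nearly all actives have a fitted effect of over 70% in size.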 In a few lines:
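Counterscreen measures cleavage of 2 microM BOC-RVRR-AMC, below its ~15 microM Km, by 5 nM full-length human furin at pH 7.0 after a 15-min compound preincubation. Inhibition derives from the 15-min fluorescence increase at 37C.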

For experiment [19], the system named is Zika virus NS2B-NS3 protease (unlinked). Nature of the experiment: Optimization of GU AMC qHTS for Zika virus inhibitors: Unlinked NS2B-NS3 protease assay (AID 1347151).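 Further: 0% = no-inhibitor control and -100% = no-enzyme control; nearly all actives have a fitted effect of over 80% in size.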 In a few lines:
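Noncovalent complex of NS2B hydrophilic domain and NS3 protease domain, 25 nM final, in 10 mM Tris-HCl pH 8.0, 0.01% Tween 20. AMC fluorescence change over 15 min at room temperature was fitted to a 4-parameter Hill equation.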

Experiment [20] can be described thus: Vero cells viability qHTS for Zika virus inhibitors (AID 1347167). Further: on the % scale 0 is the no-effect control and ±100 the full control effect. In outline: (§1)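 qHTS titration; 24-48 h compound exposure, 37 degrees C/5% CO2; DMEM, 4% FBS; CellTiter Glo ATP luminescence.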
Experiment [21] in a line: HepG2 cells viability qHTS for Zika virus inhibitors (AID 1347168). Further: on the % scale 0 is the no-effect control and ±100 the full control effect. In outline: as §1
The nature of experiment [22]: Tertiary RLuc qRT-PCR qHTS assay for Zika virus inhibitors (AID 1347169). Further: top concentration of the series differs between compounds; on the % scale 0 is the no-effect control and ±100 the full control effect; nearly all actives have a fitted effect of over 55% in size. In outline:
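Vero cells (1,000 per well) plated overnight at 37 degrees C, treated with compound in DMSO, then infected with recombinant ZIKV-RLuc (Cambodian) at MOI 1-2 for 48-72 hrs. Live-cell Renilla luciferase substrate added; luminescence read after 1-1.5 hrs.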

Experiment [23] has as its system astro. As to the kind of experiment: Drug repurposing screens with cells derived from glioblastoma tumor samples (AID 1345199). Further: on the % scale 0 is the no-effect control and ±100 the full control effect; nearly all actives have a fitted effect of over 40% in size. To be noted: viability, ATP luminescence, 48 h; series mostly up to 45.9 µM. In a few lines: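 Primary testing used CD133+ neurospheres from four GBM patients, seven concentrations, 48 h exposure and ATP-based viability; confirmation added three slower-growing patient lines.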

The nature of experiment [24]: P-glycoprotein substrates identified in KB-3-1 adenocarcinoma cell line, qHTS therapeutic library screen (AID 1346986).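 Further: potency means the concentration at half of the fitted maximal effect; potency is for cytotoxicity meaning loss of cell viability; nearly all actives have a fitted effect of over 60% in size.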 In a few lines: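 In 1536-well format, 500 cells/well received pinned compound titrations and were incubated 72 h, 5% CO2. Viability was read by CellTiter-Glo; cytotoxic if AC50 < 10 uM and efficacy >50%.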
Experiment [25] can be described thus: Primary qHTS for inhibitors of nuclear receptor binding SET domain protein 2 (NSD2) in an isogenic RCH-ACV NSD2 p.E1099K mutant (9B) (AID 1645876). Further: potency means the concentration at half of the fitted maximal effect; nearly all actives have a fitted effect of over 70% in size.
Experiment [26] in a line: Primary qHTS for inhibitors of nuclear receptor binding SET domain protein 2 (NSD2) in an RCH-ACV wild type WT cells (2C) (AID 1645877). Further: potency means the concentration at half of the fitted maximal effect; nearly all actives have a fitted effect of over 70% in size.
Experiment [27] concerns the target Glutathione peroxidase 1 (Homo sapiens) (UniProt P07203). Nature of the experiment: Primary qHTS Assay for Inhibitors of Recombinant Selenoprotein Glutathione Peroxidase 1 (GPX1) (AID 1845191). Further: on the % scale 0 is the no-effect control and ±100 the full control effect; nearly all actives have a fitted effect of over 65% in size. In a few lines:
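GR-coupled readout: NADPH consumption tracked by fluorescence, ex 340/em 450 nm, at t=0 and after 15 min at RT. Final mix 10 nM GPX1, 1 mM GSH, 0.5 mM CHP, 0.5 mM NADPH, 100 nM GR, 0.01% BSA, following 30 min enzyme–compound preincubation.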

Values without a mark were called inactive. Records with an inconclusive call do not appear. Active and inactive are the calls of the source. Unless noted, the call rests on the fitted dose curve; in most records, active means well fitted curve in the direction sought with a large enough effect; inconclusive means small, poorly fitted or top-dose-only effect, or another doubt; inactive means no such curve, though single readings can be large; an effect the other way counts as inactive or inconclusive.

Alpha-galactosidase (Coffea arabica), sequence (Q42656 whole entry, looked up): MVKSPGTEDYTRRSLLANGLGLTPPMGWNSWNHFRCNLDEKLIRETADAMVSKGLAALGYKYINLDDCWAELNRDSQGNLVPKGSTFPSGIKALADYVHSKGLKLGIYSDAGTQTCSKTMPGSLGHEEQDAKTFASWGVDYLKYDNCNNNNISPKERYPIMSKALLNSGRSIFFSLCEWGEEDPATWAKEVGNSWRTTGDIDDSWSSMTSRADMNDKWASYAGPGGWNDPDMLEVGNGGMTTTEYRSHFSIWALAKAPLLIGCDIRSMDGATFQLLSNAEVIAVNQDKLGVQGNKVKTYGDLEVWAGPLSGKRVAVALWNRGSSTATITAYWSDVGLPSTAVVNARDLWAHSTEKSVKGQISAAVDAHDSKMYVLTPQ
3',5'-cyclic-AMP phosphodiesterase 4B (Homo sapiens), sequence (Q07343 whole entry, looked up): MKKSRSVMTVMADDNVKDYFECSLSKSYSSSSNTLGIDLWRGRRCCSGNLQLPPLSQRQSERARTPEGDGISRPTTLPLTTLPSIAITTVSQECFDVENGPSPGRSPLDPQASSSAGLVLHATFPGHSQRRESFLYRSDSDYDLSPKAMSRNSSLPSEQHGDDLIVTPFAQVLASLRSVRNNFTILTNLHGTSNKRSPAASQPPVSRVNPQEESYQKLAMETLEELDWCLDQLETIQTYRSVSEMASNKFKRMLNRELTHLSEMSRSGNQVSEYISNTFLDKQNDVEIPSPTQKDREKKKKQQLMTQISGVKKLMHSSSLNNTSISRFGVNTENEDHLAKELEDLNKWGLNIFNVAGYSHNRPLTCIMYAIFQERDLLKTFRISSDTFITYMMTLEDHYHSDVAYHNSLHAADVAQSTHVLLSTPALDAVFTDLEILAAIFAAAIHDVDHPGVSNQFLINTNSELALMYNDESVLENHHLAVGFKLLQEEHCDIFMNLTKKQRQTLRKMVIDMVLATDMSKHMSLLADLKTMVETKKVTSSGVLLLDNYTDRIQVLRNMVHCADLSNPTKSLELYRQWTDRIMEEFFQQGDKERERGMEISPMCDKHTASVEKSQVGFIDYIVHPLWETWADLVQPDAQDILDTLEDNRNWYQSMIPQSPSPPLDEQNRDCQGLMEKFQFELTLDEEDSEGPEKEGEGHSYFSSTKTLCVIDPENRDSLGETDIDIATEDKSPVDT
Pyruvate kinase (Leishmania mexicana), sequence (Q27686 2-499 E452W): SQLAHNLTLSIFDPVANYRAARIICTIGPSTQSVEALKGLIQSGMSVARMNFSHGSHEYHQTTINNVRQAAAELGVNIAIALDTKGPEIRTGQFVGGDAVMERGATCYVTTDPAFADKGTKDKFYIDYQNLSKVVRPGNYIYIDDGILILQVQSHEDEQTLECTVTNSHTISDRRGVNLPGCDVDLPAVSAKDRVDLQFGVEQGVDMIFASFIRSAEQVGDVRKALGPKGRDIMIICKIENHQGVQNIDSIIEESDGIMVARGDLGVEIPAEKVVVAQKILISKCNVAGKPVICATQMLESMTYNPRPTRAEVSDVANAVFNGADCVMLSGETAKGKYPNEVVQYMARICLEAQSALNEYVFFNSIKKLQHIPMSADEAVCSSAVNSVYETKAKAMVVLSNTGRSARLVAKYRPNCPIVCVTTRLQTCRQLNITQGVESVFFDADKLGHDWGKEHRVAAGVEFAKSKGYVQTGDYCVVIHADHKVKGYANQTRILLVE
Glutathione peroxidase 1 (Homo sapiens), sequence (P07203 whole entry, looked up): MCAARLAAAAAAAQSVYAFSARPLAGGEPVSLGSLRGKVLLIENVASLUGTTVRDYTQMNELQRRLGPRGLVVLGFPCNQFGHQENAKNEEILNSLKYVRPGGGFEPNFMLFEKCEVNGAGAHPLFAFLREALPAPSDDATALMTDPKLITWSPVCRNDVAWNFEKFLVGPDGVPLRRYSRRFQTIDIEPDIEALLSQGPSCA
Furin (Homo sapiens), sequence (P09958 whole entry, looked up): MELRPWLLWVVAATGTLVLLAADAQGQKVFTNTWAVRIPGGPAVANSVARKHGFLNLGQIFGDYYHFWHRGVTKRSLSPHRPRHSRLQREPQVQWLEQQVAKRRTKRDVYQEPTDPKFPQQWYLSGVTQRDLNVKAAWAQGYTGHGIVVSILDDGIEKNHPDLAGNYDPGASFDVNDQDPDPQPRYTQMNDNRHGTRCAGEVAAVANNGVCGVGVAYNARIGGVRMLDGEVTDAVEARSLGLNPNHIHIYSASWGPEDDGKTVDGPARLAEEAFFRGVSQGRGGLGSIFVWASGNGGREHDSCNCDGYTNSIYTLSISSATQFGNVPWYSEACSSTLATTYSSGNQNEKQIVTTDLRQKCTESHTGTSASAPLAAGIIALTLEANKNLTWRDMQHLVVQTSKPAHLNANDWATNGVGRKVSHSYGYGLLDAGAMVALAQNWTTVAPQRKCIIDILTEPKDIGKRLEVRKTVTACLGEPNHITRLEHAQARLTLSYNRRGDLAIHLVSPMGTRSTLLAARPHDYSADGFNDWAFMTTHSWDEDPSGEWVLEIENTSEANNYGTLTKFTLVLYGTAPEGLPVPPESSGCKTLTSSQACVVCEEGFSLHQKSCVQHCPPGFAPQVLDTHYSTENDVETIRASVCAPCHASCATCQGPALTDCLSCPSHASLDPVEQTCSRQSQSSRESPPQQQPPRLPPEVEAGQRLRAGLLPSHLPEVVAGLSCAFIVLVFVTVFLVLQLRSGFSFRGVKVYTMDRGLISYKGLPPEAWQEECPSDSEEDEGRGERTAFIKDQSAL
Alpha-galactosidase A (Homo sapiens), sequence (P06280 whole entry, looked up): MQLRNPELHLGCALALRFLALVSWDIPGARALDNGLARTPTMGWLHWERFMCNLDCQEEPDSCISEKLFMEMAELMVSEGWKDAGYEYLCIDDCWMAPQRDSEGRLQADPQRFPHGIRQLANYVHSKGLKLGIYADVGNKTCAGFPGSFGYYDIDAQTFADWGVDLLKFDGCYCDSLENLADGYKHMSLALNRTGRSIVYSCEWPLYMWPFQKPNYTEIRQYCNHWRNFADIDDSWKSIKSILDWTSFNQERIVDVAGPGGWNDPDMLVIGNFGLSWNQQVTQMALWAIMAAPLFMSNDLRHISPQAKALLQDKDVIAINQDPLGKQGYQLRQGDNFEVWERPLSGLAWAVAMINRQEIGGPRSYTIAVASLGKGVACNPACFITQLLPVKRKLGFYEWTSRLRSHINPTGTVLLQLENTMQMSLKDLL
Luciferin 4-monooxygenase (Photinus pyralis), sequence (P08659 whole entry, looked up): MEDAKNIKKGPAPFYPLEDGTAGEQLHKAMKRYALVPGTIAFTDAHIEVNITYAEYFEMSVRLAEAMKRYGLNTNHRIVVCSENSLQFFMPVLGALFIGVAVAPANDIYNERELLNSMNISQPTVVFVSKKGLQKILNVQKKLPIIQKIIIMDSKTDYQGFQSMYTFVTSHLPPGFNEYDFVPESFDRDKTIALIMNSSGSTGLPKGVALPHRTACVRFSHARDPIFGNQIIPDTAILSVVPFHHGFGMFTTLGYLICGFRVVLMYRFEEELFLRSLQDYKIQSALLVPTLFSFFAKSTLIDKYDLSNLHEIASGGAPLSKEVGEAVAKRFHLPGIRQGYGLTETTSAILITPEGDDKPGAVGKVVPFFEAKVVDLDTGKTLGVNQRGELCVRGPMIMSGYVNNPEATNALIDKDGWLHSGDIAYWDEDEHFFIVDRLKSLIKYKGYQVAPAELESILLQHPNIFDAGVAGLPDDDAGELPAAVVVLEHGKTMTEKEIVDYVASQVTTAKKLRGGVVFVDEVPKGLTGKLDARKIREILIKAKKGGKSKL
Guanine nucleotide-binding protein G(i) subunit alpha-1 (Homo sapiens), sequence (P63096 whole entry, looked up): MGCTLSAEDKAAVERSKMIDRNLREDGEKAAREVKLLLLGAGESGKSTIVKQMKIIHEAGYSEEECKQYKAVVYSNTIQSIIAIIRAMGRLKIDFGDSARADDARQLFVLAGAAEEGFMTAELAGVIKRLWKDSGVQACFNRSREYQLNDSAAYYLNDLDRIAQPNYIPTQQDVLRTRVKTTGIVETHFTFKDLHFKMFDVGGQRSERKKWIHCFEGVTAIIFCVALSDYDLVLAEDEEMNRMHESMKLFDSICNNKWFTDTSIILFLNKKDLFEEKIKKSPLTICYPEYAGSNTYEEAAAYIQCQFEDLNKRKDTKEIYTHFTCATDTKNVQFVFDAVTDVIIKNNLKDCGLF

With `CN1CC[C@@]23CCCC[C@@H]2[C@@H]1Cc1ccc(O)cc13`, the outcome in experiment [1], in experiment [3], in [4], in experiment [6], in [8] and in experiment [9] was inactive. Also, the outcome in experiment [10], in experiment [11], in experiment [12], in experiment [13], in [14] and in experiment [19] was inactive. Also, the activity change, negative = inhibition in [2] (at 17.2 µM (top of the series)) was -12.7%; in experiment [2] (at 38 µM (top of the series)) it was -7.37%. For the same compound, the Potency result in experiment [5], in experiment [7], in [15], in experiment [17], in [18] and in experiment [20] was “inactive” throughout. For the same compound, the Potency entry in [21], in experiment [22] and in [23] was “inactive” each time. Further, in [16], the max response was 4.44%.

Turning to `CN[C@]1(c2ccccc2Cl)CCCCC1=O`, the max response in experiment [16] is 1.48%. Further, the Potency entry in experiment [17] and in [23] was “inactive” throughout.

On to `c1ccc2c(c1)Sc1ccccc1N2C[C@@H]1CN2CCC1CC2`, for which the max response in experiment [16] was -2.33%. Besides, the Potency entry in [23] was “inactive”.

Regarding `COC[C@@H]1OC(=O)/C(=C\N(C)CCCN(C)C)C2=C(O)C(=O)C3=C([C@@H](OC(C)=O)C[C@@]4(C)[C@@H]3CC[C@@H]4O)[C@@]21C`, the Potency in experiment [24] is 13 µM (active); in experiment [25], 2.59 µM (active); in [26], 2.59 µM (active). Moreover, the Potency result in [27] was “inactive”.
